In PubChem BioAssay AID951 (NMMLSC, 2007):
Screen size: about 190,000 compounds; about 140 (0.074%) were called active. Cut-off read from the data, not from the text of the source: active = inhibition above about 40%. The list comes from a sample in which actives are over-represented; it also holds similar structures and randomly drawn compounds.

These molecules were tested against Bcl-2-like protein 10 (Homo sapiens) (UniProt Q9HD36) (assay: Bcl-B and Bim peptide interaction disruptors – biochemical, multiplexed, human Bcl-2 family, primary screen (AID 951;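 note: 0% = tracer peptide without compound and 100% = reference inhibitor peptide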)). Details: bead-based flow cytometry, Bim peptide-Bcl-B binding; at 10 µM; hits give high values.
Sequence of Bcl-2-like protein 10 (Homo sapiens) (Q9HD36 whole entry, looked up): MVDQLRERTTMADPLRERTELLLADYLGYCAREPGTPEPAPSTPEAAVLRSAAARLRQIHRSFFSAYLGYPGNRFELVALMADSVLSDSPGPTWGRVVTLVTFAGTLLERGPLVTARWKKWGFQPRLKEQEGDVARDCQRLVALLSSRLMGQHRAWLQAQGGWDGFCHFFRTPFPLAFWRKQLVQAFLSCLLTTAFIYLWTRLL

SMILES	inhibition
O=C(C(Cl)Cl)N1CCN(c2ccccn2)CC1	-1% (inactive)
O=C(Nn1cnc2ccccc2c1=O)c1ccc([N+](=O)[O-])cc1Cl	0% (inactive)
CC(=O)c1ccccc1NC(=O)CC1(CC(=O)O)CCCCC1	-1% (inactive)
CN1CCN(c2ccc(S(=O)(=O)N3CCCCC3)cc2NC(=O)Cc2ccccc2F)CC1	-4% (inactive)
COc1ccc(C(=O)Nc2sc(C)c(C)c2CN2CCOCC2)cc1	-7% (inactive)
O=C(CC1SCCNC1=O)Nc1ccc(Cl)c(Cl)c1 (stereo unspecified)	-1% (inactive)
CC(O)C(NS(=O)(=O)c1ccc(Cl)cc1)C(=O)OCc1cc([N+](=O)[O-])cc2c1OCOC2 (stereo unspecified)	0% (inactive)
Cc1cccc(NC(=S)N2CCCC(c3nc4ccccc4[nH]3)C2)c1 (stereo unspecified)	-14% (inactive)
COc1ccc(N(C(=O)c2ccc(C)cc2)S(=O)(=O)c2cccs2)cc1	-6% (inactive)
Cc1ccc2nc(Nc3ncc4c(n3)CC(C)(C)CC4=O)nc(C)c2c1	-1% (inactive)
O=C(CSc1nncn1-c1cccnc1)N1CCOCC1	-6% (inactive)
O=C1N(c2ccc(Cl)cc2)C(c2ccc(Cl)cc2)N2CCCN12 (stereo unspecified)	-11% (inactive)
CC1CCCC(NC(=O)COC(=O)[C@@H]2CC(O)CN2S(=O)(=O)c2ccc3c(c2)OCCO3)C1C (stereo partly specified)	-1% (inactive)
COC(=O)c1onc(-c2c(OC)cc(OC)cc2OC)c1C(=O)OC	-1% (inactive)
Cc1ccc2nc(-c3ccncc3)cc(C(=O)Nc3ccc(OC(F)F)cc3)c2c1	1% (inactive)
CCOCC(=O)Nc1ncc(S(=O)(=O)c2ccc([N+](=O)[O-])cc2)s1	3% (inactive)
CC(C)C(=O)NCc1cc(-c2ccc(Cl)cc2)no1	5% (inactive)
Cc1ccc(C(C)NC(=O)Cn2nc(C)c([N+](=O)[O-])c2C)cc1 (stereo unspecified)	-3% (inactive)
CCn1cc(C(=O)NCCCN2CCCCCC2)c(=O)c2cc(S(=O)(=O)N3CCc4ccccc4C3)ccc21	-12% (inactive)
CCO[C@H]1OC(C(=O)N2CCN(Cc3ccccc3)CC2)=C[C@@H](c2cn(C(C)=O)c3ccccc23)[C@@H]1CCCO	-3% (inactive)
O=C(NNC(=S)NCCCN1CCOCC1)c1ccncc1	-2% (inactive)
CSc1ccc(/C=N/N2CCN(Cc3ccccc3Cl)CC2)cc1	-8% (inactive)

SMILES	inhibition
CCSC1=NCCN1C(=O)c1ccc(S(=O)(=O)N(CC)CC)cc1	-5% (inactive)
C=CCc1ccccc1OCC(=O)N/N=C/c1ccccc1OCC	-9% (inactive)
Cc1c(Br)c([N+](=O)[O-])nn1CC(=O)Nc1sc2c(c1C(=O)OC(C)C)CCC(C)C2 (stereo unspecified)	2% (inactive)
O=C(O)/C=C/c1ccc(S(=O)(=O)N2CCCCCC2)cc1	0% (inactive)
O=C(COC(=O)[C@H](Cc1ccccc1)NC(=O)c1cccs1)Nc1cc(F)ccc1F	-14% (inactive)
Cc1ccccc1NC(=O)CSC1=NCCN1	-6% (inactive)
OCC1(CCOc2ccccc2)CCN(Cc2cn[nH]c2-c2ccccc2)CC1	-2% (inactive)
N#CCSc1nn(-c2ccc(F)cc2)c(=S)s1	-7% (inactive)
COCCN(Cc1nc(-c2ccc(C(F)(F)F)cc2)no1)C(C)C	-5% (inactive)
CC(C)(C)C(=O)NC(NC(=S)Nc1ccc(S(N)(=O)=O)cc1)C(Cl)(Cl)Cl (stereo unspecified)	49% (active)
COc1ccc(N2CCN(C(=O)CNS(=O)(=O)c3ccc(C)c(C)c3)CC2)cc1	-2% (inactive)
C/C(=N\NC(=O)c1cccc(N2CCCC2=O)c1)c1ccc(N)cc1	-7% (inactive)
CCN(C(=O)CSc1nc2ccccc2n1CC)C1CCS(=O)(=O)C1 (stereo unspecified)	-1% (inactive)
CCc1nccn1S(=O)(=O)c1cccc([N+](=O)[O-])c1	-2% (inactive)
Cc1ccc(CC2CC(=O)N(c3nc(C)cc(C)n3)C2=O)cc1 (stereo unspecified)	-1% (inactive)
CCC(CC)C(=O)N1CCN(c2cccc(C)c2C)CC1	0% (inactive)
Cc1cc(Cl)c(S(=O)(=O)Nc2ccc3c(c2)OCCO3)cc1OCC(N)=O	-2% (inactive)
CN(Cc1ccccn1)Cc1nc(-c2ccc(Cl)cc2)no1	-6% (inactive)
CN(C)C(=O)N1CCNCC1	0% (inactive)
O=c1c(-c2ccccc2)cnc2n1CCS2	-2% (inactive)
OCCNCCOc1ccc(Cl)c(Cl)c1	-5% (inactive)
COC(=O)c1sc2[nH]c(=S)n(N)c(=O)c2c1C	-22% (inactive)

SMILES	inhibition
NS(=O)(=O)c1ccc(NC(=S)Nc2ccc(Br)c(Cl)c2)cc1	-9% (inactive)
C=CCNC(=O)c1ccccc1NC(=O)c1ccc(Cl)c(S(=O)(=O)Nc2cccc(C)c2C)c1	-5% (inactive)
COc1ccc(C(CC(=O)Nc2ccc(C)cc2)NC(=O)C(F)(F)F)cc1 (stereo unspecified)	-9% (inactive)
OC(COCc1ccco1)CN1CCN(c2ccccc2)CC1 (stereo unspecified)	-4% (inactive)
Cc1cc(Cl)c(S(=O)(=O)NCCC(=O)O)cc1OCC(N)=O	-7% (inactive)
CC(C)(C)c1nnc(N/N=C/c2ccc(O)cc2)n(N)c1=O	-7% (inactive)
Cc1ccc(/C=N/NC(=O)CNC(=O)COc2ccccc2)o1	-7% (inactive)
Cc1nc(CC(=O)NNS(=O)(=O)c2ccc(F)c(Cl)c2)cs1	1% (inactive)
COc1cccc(C2c3[nH]c4ccccc4c3CCN2Cc2cccc(C)n2)c1 (stereo unspecified)	-3% (inactive)
CC(Cc1cccs1)NC(=O)c1cccc(Cl)c1 (stereo unspecified)	-4% (inactive)
CC1(C)CC(N(Cc2ccccc2)C(=O)Cc2ccccc2)CCO1 (stereo unspecified)	-3% (inactive)
CCOC(=O)c1oc2c(CN3CCN(CCO)CC3)c(O)c(CC)cc2c(=O)c1-c1nc2ccccc2s1	0% (inactive)
COc1ccc(Cl)cc1N(CC(=O)N1CCCCC1)S(C)(=O)=O	-5% (inactive)
CCc1c(SCCC(=O)O)nc2ccccc2c1C	-7% (inactive)
CSCc1cc(N2CCOCC2)nc(SCc2ccc(Cl)cc2Cl)n1	-11% (inactive)
Cc1cc(C)c2nc(-c3cccnc3)cc(C(=O)Nc3ccc(S(=O)(=O)Nc4onc(C)c4C)cc3)c2c1	-1% (inactive)
CCOC(=O)c1c(-c2cccc(N)c2)cn2ccccc12	17% (inactive)
COc1ccc(C2CC(c3ccccc3)=NN2C(=O)COC(=O)COc2ccccc2)cc1 (stereo unspecified)	-5% (inactive)
Cc1cc(N2CCOCC2)nc2ccc(NC(=S)N3CCN(Cc4ccccc4)CC3)cc12	-4% (inactive)
CCN(CC)P(=O)(Nc1ccc(SC(F)F)cc1)c1ccc(N(C)C)cc1NC(=O)c1ccco1 (stereo unspecified)	1% (inactive)
Cc1c(C(=O)NC(=S)NCc2cccnc2)oc2ccccc12	-9% (inactive)
CCOc1ccc(NC(=O)CSc2nc3ccccc3c(=O)n2Cc2cccs2)cc1	-7% (inactive)

SMILES	inhibition
CCOc1cc(NC(=O)CCl)c(OCC)cc1NC(C)=O	-4% (inactive)
CN1CCN(CCNC(=O)Nc2ccc([N+](=O)[O-])cc2)CC1	-5% (inactive)
CCOC(=O)c1sc2nc(C)nc(Nc3ccc(OC)c(OC)c3)c2c1C	2% (inactive)
O=C(NNC(=O)c1ccc(Cl)cc1Cl)c1cccs1	-1% (inactive)
CCOC(=O)C1(C)NC(c2ccco2)C2C(=O)N(c3ccccc3)C(=O)C21 (stereo unspecified)	-1% (inactive)
O=C(Nc1ccc(F)cc1)C1CCN(C(=O)c2ccc([N+](=O)[O-])cc2)CC1	6% (inactive)
Cc1ccc(COc2ccc(C(=O)NN)cc2)cc1	-3% (inactive)
O=C(NC1CCCCC1)C1CCCN(S(=O)(=O)c2ccc(Br)s2)C1 (stereo unspecified)	-6% (inactive)
CCC(C(=O)OCC(=O)Nc1c(Cl)cc(Cl)cc1Cl)c1ccccc1 (stereo unspecified)	-7% (inactive)
Cn1ncc2c(NNC(=O)Cc3cccc4ccccc34)ncnc21	-3% (inactive)
O=C(O)CC1S/C(=N\N=C/c2ccccc2O)N(c2ccc(O)cc2)C1=O (stereo unspecified)	-5% (inactive)
CC(C)NC(=O)c1ccc(Cl)cc1Cl	-2% (inactive)
CCN(CC)CCNC(=O)c1ccc(NS(=O)(=O)c2ccc3c(c2)OCCO3)cc1	0% (inactive)
CSCCC(NC(=O)COc1ccccc1)C(=O)Nc1ccc(C)cc1 (stereo unspecified)	-6% (inactive)
O=C(N/N=C/c1cc2c(cc1Br)OCO2)C1COc2ccccc2O1 (stereo unspecified)	1% (inactive)
COc1ccccc1C1CC(=O)n2c(nc(-c3ccccc3)c2-c2ccccc2)S1 (stereo unspecified)	-4% (inactive)
CCNC(=O)COC(=O)CCNC(=O)c1cccc(C)c1	-4% (inactive)
O=C(CC1NCCc2ccccc21)Nc1cccc(Cl)c1 (stereo unspecified)	-1% (inactive)
C=CCn1c(CCNC(=O)c2ccccc2F)nnc1SCC(=O)Nc1ccc(OC)cc1	0% (inactive)
Cc1ccn(-c2cccc(-n3ccc(C)n3)n2)n1	0% (inactive)
CC(C)(C)C(=O)CSc1nc2ccccc2o1	-4% (inactive)
CCN(CCn1cccn1)Cc1cn[nH]c1-c1ccc(OC)cc1F	-4% (inactive)

SMILES	inhibition
C[C@@H]1CC[C@]2(O[C@@H](CCO)C[C@H](O)[C@H]2O)O1	-5% (inactive)
CC(=O)C1C(c2ccc(Cl)cc2)c2c(n[nH]c2C)CC1(C)O (stereo unspecified)	-4% (inactive)
Cc1ccc(C)c(NC(=O)CSc2nc3c(oc4ccccc43)c(=O)n2-c2ccccc2)c1	-6% (inactive)
O=C(CN1C(=O)NC2(CCCCCC2)C1=O)NCc1cccs1	-1% (inactive)
Cc1ccc(NC(=O)O/N=C/c2cccc([N+](=O)[O-])c2)cc1	0% (inactive)
Cc1c(CN2CCCCC2)c(O)n(CCO)c(=O)c1C#N	-3% (inactive)
Cc1cc(C)n(CC(=O)Nc2ccc([N+](=O)[O-])cc2)n1	0% (inactive)
CC(=O)c1c(N2CCN(c3ccc(F)cc3)CC2)nc(=S)n(-c2ccccc2)c1C	-11% (inactive)
COC(=O)C1CCN(C(=O)c2cc(=O)[nH]c3ccccc23)CC1	-1% (inactive)
Cc1cc(C)n(-c2ccc3nncn3n2)n1	2% (inactive)
CN(C)c1ccc(/C=N/N(Cc2ccccc2)c2ccccc2)cc1	-3% (inactive)
N/C(=N/O)c1cccn1Cc1ccccc1[N+](=O)[O-]	-4% (inactive)
N#Cc1ccccc1NC(=O)COc1c(Br)cc(Br)c2cccnc12	-7% (inactive)
O=C(CCc1ccccc1)Nc1ccc(NC(=O)C2CCCCC2)nc1	0% (inactive)
CCOC(=O)N/N=C/c1cccnc1	-4% (inactive)
CCCCN(CC(=O)NC(C)(C)C)C(=O)C(=O)Nc1ccc2c(c1)OCCO2	1% (inactive)
Cc1ccccc1NCC(=O)N/N=C\c1ccc([N+](=O)[O-])s1	-3% (inactive)
CCCCc1ccc(NC(=S)N2CCCC(CO)C2)cc1 (stereo unspecified)	-7% (inactive)
